The list is not random: actives were taken first. Their share in the collection is about 18%.
PLK1 PBD block: blocks phosphopeptide binding to human PLK1 polo-box domain | Potency, µM, for inactives: max response, negative = inhibition, actives largely listed as inhibitors | actives 2.8% (n = 360,000) | Plk1 PBD binding of FITC phosphopeptide, fluorescence polarization | P53350; also: series mostly up to about 57 µM; nearly all actives have a fitted effect of over 65% in size
Target sequence (P53350 whole entry, looked up, the tested form may be a part): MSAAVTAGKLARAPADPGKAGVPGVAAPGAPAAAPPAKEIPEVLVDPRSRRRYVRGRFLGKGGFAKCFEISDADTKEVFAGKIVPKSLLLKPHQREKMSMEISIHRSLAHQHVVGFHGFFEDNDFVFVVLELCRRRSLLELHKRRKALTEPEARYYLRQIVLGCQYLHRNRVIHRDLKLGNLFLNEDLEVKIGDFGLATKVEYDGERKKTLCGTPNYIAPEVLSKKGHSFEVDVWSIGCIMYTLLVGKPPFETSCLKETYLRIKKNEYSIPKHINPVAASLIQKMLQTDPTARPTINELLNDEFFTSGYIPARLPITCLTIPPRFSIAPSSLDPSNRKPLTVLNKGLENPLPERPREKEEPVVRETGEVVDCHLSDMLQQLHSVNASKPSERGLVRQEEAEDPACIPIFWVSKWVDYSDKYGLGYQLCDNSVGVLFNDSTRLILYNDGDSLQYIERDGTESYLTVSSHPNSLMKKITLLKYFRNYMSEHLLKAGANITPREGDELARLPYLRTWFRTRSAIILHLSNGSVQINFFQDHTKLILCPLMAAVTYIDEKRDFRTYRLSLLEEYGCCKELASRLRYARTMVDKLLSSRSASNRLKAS
TDP1 block: blocks human tyrosyl-DNA phosphodiesterase 1. Q9NUW8. recombinant TDP1, AlphaScreen DNA substrate cleavage. Potency, µM (highest dose often 130 µM), inactives show top-dose activity change, negative = inhibition, actives largely listed as inhibitors. actives 0.28% (n = 350,000). AID 485290; also: nearly all actives have a fitted effect of over 40% in size
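Compounds were preincubated with Tdp1 (1 nM final) for 15 min at room temperature before substrate (15 nM final) started a 5 min reaction; beads (10 ug/ml final) were then added for 10 min before AlphaScreen detection.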
TDP1 cell noCPT: qHTS for Inhibitors of human tyrosyl-DNA phosphodiesterase 1 (TDP1): qHTS in cells in absence of CPT | DT40 Tdp1-/- hTDP1 cells, no CPT, ATP luminescence, 48 h | Potency, µM (top dose mostly 46.2 µM), for the others: at the highest dose activity change, negative = growth inhibition, hits mostly inhibitors | actives 15% (n = 420,000); also: nearly all actives have a fitted effect of over 55% in size
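Growth kinetics read by CellTiter-Glo luminescence after ≥48 hr at 37 °C. Cells: DT40 Tdp1-/- stably carrying human TDP1, 400 per well, compound exposure in the absence of CPT (DMSO vehicle).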
VDR inhibitor: blocks the human vitamin D receptor. VDR-SRC2-3 peptide fluorescence polarization, 2 h. Potency, µM, inactives show max response, negative = inhibition, actives largely listed as inhibitors. actives 0.93% (n = 400,000). AID 504847
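Compounds are added to VDR with labelled SRC2-3 coactivator peptide and held 2 h at room temperature. Inhibition of the VDR–peptide interaction is then read as a change in fluorescence polarization.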
GCN5L2 inh: inhibitors of human GCN5L2 histone acetyltransferase. Q92830. GCN5L2 HAT assay, ThioGlo1 CoA-SH fluorescence. Potency, µM (doses to about 58.9 µM), without a hit: at the highest dose activity change, negative = inhibition, most hits filed as inhibitors. actives 0.21% (n = 390,000). AID 504327
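GCN5L2 (20nM final) in 50mM HEPES, 0.1mM EDTA pH 7.5, 0.01% Tween-20 was preincubated 15 min at room temperature with compound, then given ThioGlo1 (50uM), H3(1-25) peptide (75uM) and acetyl-CoA (70uM); CoA-thiol fluorescence (Ex340/Em540) was read at 0 and 20 min.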
TDP1 cell CPT: DT40-hTDP1 cell growth loss with CPT. actives 12% (n = 420,000). Potency, µM (series often up to 46.2 µM), for the others: at the top dose activity change, negative = growth inhibition, actives largely listed as inhibitors. chicken DT40 Tdp1-/-;hTDP1 cells + 20 nM CPT, ATP luminescence, 48 h. AID 686979; also: nearly all actives have a fitted effect of over 55% in size
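Chicken DT40 Tdp1-/- cells complemented with human TDP1, 400 cells/well, exposed to compounds plus 20 nM camptothecin for at least 48 h at 37 C; viability read as ATP content by CellTiter-Glo luminescence.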
Active calls of the source: *; ? = inconclusive; nt = no result shown; ! = not confirmed by another sample; [ ] = another dose, or the depositor's remark. Calls follow the shape of the dose curve; as a rule, active = well fitted curve in the direction sought with a large enough effect; inconclusive = small, poorly fitted or top-dose-only effect, or another doubt; inactive = no such curve, though single readings can be large; an effect the other way counts as inactive or inconclusive. % is scaled to controls: 0 for no effect and ±100 for the full control effect; potency is read from the fitted curve at half-maximal effect.

SMILES	PLK1 PBD block	TDP1 block	TDP1 cell noCPT	VDR inhibitor	GCN5L2 inh	TDP1 cell CPT
O=C(N/C(=C/c1cn(-c2ccccc2)nc1-c1ccccc1)C(=O)N1CCOCC1)c1ccc(Cl)cc1Cl	-16%	0%	?	-4%	-16%	?
Cc1cc(C)cc(NC(=O)C(=O)NCCc2sc(-c3cccc(F)c3)nc2C)c1	nt	5%	-3%	6%	-5%	3%
C[C@@H](C(=O)CC(=O)OC(C)(C)C)[C@@H](O)c1ccccc1	-4%	9%	7%	-9%	-5%	0%
O=C(CCCn1c(=O)c2cccn2c2cccnc21)Nc1ccccc1C(F)(F)F	nt	-8%	-15%	12%	-6%	-14%
COc1ccc(Nc2nc(N)nc(CCl)n2)cc1	-25%	9%	?	-26%	-5%	23µM*
COc1ccc(NS(=O)(=O)c2cc(N)ccc2N2CCCCC2)cc1	-7%	6%	-12%	-2%	-9%	?
Cc1ccc(S(=O)(=O)N(C)C)cc1NC(=O)c1cc(S(=O)(=O)N2CCCCC2)ccc1N1CCOCC1	1%	-9%	12µM*	3%	-25%	?
O=C1CC(N2CCSCC2)C(=O)N1c1ccc(F)cc1 (configuration not stated)	-2%	nt	0%	3%	0%	17%
CCCCc1ccc(NC(=S)NCc2ccc(OC)cc2)cc1	-26%	5%	18µM*	-12%	-8%	?
CC(C)N(C#N)c1nc(N2CCOCC2)nc(N2CCOCC2)n1	-4%	1%	10µM*	3%	-4%	21µM*
O=C(NCCc1ccc(Cl)cc1)C(=O)NCC(c1ccc2c(c1)OCO2)N1CCOCC1 (configuration not stated)	nt	3%	-20%	-4%	-9%	-19%
O=C(NNC1=Nc2ccccc2SC1)c1ccc(F)cc1	-5%	7%	23µM*	10%	-6%	?
CCCS(=O)(=O)NC(=O)C1(C)CCN(C(=O)c2ccc(SC(F)(F)F)cc2)C1 (configuration not stated)	0%	nt	-3%	nt	nt	1%
CC(C)c1ccc(NC(=O)COc2ccc(F)cc2C(=O)c2cnn(-c3ccccc3)c2)cc1	-7%	-3%	13µM*	-23%	-11%	?
CC(=O)Nc1ccc(C(=O)OCC(=O)NC(=O)NCc2ccccc2)cc1	-11%	nt	-23%	nt	nt	-3%
Cc1ccc(CNC(=O)Cn2cc(S(=O)(=O)Cc3cccc(Cl)c3)c3ccccc32)cc1	nt	4%	?	7%	-6%	?
COc1cccc(CNC(=O)CCC2CCCN(C(=O)c3cc4ccccc4o3)C2)c1 (configuration not stated)	-22%	5%	13µM*	12%	-3%	?
NC(=O)c1cccc(Nc2nc(C(N)C3CCCCC3)cs2)n1 (configuration not stated)	-4%	nt	?	nt	nt	?
CCCCCOC(=O)Cn1c(=O)oc2ccc(C)cc21	-5%	-4%	-1%	-7%	-2%	-3%
Oc1ccc(N=Nc2ccccc2C(F)(F)F)c2cccnc12	1%	nt	1µM*	1%	-3%	0.82µM*
COc1cc(Cl)c(C)cc1Nc1nc2ccccc2c2nnc(C)n12	nt	3%	-15%	3%	-8%	0%
S=C1SCN(Cc2cccnc2)CN1Cc1cccnc1	0%	-8%	0.82µM*	-10%	4%	0.82µM*
CC(C)(C)NC(=O)[C@@H]1CC[C@@H]2[C@@H]3CC[C@@H]4NC(=O)C=C[C@@]4(C)[C@H]3CC[C@]21C	nt	7%[56.1 µM]	nt	16%	4%[21.4 µM]	nt
CN1CCN(CCC(=O)Nc2ccc(Cl)cc2)CC1	nt	2%	3%	6%	2%	12%
Cc1cccc(OCc2nnc(SCC(=O)N(C)C3CCCCC3)o2)c1	-10%	-3%	?	-8%	-12%	18µM*
SMILES	PLK1 PBD block	TDP1 block	TDP1 cell noCPT	VDR inhibitor	GCN5L2 inh	TDP1 cell CPT
CN(C)c1ccc(/C=C(/NC(=O)c2ccccc2Cl)C(=O)NCCN2CCOCC2)cc1	-6%	4%	-6%	-7%	-11%	5%
O=C(Nc1ccccc1C(=O)O)c1cncc(Br)c1	-4%	2%	-3%	8%	-3%	4%
COc1ccc(Nc2nc(-c3ccncc3)nc3ccccc23)cc1	0%	nt	10µM*	-3%	-2%	21µM*
OC[C@@H]1CN(Cc2cccc(C(F)(F)F)c2)C[C@H](n2cnc3c(NCc4ccco4)ncnc32)O1	-4%	nt	?	nt	nt	18µM*
CCCCCCCCN1C(=O)[C@H](CC(=O)NCC2CCCCC2)C[C@@]2(C(=O)OC)CC(C)(C)CC=C12	-6%	nt	13µM*	nt	nt	?
CSc1nc(Cl)c(C#N)c(-c2ccc(C)cc2)n1	-22%	6%	?	5%	4%	9.2µM*
O=C(Nc1ccc(OC(F)(F)F)cc1)C1CCCN(S(=O)(=O)c2cccnc2)C1 (configuration not stated)	-3%	-4%	13µM*	2%	0%	18µM*
O[C@@](CCN1CCCC1)(c1ccccc1)C1CCCCC1	nt	14%[21 µM]	nt	-4%	0%[21.4 µM]	nt
COc1ccc([C@H]2N[C@]3(CCCN(Cc4ccc(C(F)(F)F)cc4)C3=O)[C@H]3C(=O)N(Cc4ccccc4)C(=O)[C@@H]23)cc1	-11%	nt	18µM*	nt	nt	?
Cc1ccc(C(=O)N2c3nc(-c4ccco4)nn3C3(CCCCC3)[C@@H]3CCCC[C@@H]32)cc1	nt	-2%	15µM*	1%	-8%	16µM*
OCC1(Cc2ccccc2)CCN(Cc2cccc(F)c2F)CC1	-3%	-2%	?	-7%	2%	?
CCC(C(=O)NC1CCCC1)N(C(=O)Cn1nnc(-c2ccc(OC)c(OC)c2)n1)C1CCCCC1 (configuration not stated)	0%	1%	?	12%	-1%	13µM*
COCCCNC(=O)C[C@H]1C[C@H](C(=O)N2CCCCC2)[C@@]2(C)c3[nH]c4ccc(Cl)cc4c3CCN2C1=O	-5%	-2%[56.1 µM]	13µM*	-9%	-6%	21µM*
CSCCC(NS(=O)(=O)c1ccccc1F)C(=O)OCc1ccccc1Cl (configuration not stated)	-7%	2%	-30%	0%	-3%	?
CCN(CC1CCCN(CCc2cccc(OC)c2)C1)C(=O)C=C(C)C (configuration not stated)	2%	nt	0%	0%	-4%	-9%
